In PubChem BioAssay:
Active and inactive are the calls of the source.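 How the source made its calls, unless noted: active means viability at or below 10% of carrier control in both of two separate runs; inconclusive means viability at or below 10% in only one of the two runs; inactive means the rest.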

Target: Receptor tyrosine-protein kinase erbB-2 (Homo sapiens) (UniProt P04626)
Sequence (P04626 whole entry, looked up): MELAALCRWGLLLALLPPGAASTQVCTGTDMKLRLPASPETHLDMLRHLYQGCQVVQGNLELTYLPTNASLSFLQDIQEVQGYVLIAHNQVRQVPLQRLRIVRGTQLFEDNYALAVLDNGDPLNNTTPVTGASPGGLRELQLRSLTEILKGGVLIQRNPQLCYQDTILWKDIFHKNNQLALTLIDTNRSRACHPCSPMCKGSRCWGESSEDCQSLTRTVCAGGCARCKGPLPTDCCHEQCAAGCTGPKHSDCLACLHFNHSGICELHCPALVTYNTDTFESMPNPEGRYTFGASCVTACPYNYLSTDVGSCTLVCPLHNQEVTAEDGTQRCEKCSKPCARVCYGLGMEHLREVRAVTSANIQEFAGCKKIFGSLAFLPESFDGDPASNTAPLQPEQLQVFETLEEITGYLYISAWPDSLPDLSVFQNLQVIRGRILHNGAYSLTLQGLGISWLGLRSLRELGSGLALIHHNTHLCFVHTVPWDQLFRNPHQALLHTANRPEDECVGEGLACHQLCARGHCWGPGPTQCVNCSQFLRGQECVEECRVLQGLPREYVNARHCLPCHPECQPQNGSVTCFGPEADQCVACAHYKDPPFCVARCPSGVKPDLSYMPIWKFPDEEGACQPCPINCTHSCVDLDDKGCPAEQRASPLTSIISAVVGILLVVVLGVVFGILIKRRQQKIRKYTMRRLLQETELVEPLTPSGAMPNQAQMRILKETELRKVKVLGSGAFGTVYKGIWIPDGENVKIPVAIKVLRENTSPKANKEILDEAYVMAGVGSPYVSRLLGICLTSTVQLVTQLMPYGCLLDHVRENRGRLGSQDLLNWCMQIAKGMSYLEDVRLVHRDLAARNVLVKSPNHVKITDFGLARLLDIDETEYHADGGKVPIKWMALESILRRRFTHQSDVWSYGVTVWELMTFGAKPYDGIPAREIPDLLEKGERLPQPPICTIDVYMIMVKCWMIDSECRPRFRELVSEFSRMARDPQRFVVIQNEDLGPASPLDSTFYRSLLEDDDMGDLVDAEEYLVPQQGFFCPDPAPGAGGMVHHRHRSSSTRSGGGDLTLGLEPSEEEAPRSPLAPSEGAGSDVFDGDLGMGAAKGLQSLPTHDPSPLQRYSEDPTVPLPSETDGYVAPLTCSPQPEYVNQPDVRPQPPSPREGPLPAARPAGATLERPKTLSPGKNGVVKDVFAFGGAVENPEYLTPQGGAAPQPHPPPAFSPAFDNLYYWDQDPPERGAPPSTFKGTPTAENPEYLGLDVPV
Assay: reducers of endogenous Her2 protein level, primary screen, SKBR3 breast tumor cells, AlphaScreen, ATP viability (AID 461;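 active means Her2 level under about 52% in both replicate screens, with viability over 70% of control, limit read from the data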;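 further: lower value means less Her2 protein in the cells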)
Conditions: 18-24 h, at 10 µM, active compounds read low
With `COC(=O)c1cnn2c(C(F)(F)F)cc(-c3ccco3)nc12` the Her2 level was 80% (inactive). With `CCOC(=O)c1ccc(NC(=O)CCc2nc(-c3cccc(C)c3)no2)cc1` the Her2 level was 97.5% (inactive). For `COc1ccccc1C(=O)N1CCN=C1SCc1cccnc1`, the Her2 level was 103% (inactive). With `c1cncc(-c2nnc3sc(-c4ccco4)nn23)c1` the Her2 level was 106% (inactive). In the case of `CC1CN(c2nc(-c3ccccc3)nc3ccccc23)CC(C)O1` (stereo not given), the Her2 level was 134% (inactive). For `O=C(NC1CCN(Cc2nnnn2CCc2ccccc2)CC1)c1ccccc1F`, the Her2 level was 96% (inactive). In the case of `O=S(=O)(c1ccc(OCC(O)CN2CCC(Cc3ccccc3)CC2)cc1)N1CCOCC1` (stereo not given), the Her2 level was 81.5% (inactive). In the case of `COc1ccc(C2N(C(=O)c3ccccc3)CCN2C(=O)c2ccccc2)cc1`, the Her2 level was 103% (inactive). With `CCSC1=NCN(CCCC(=O)O)CN1` the Her2 level was 100% (inactive). In the case of `O=C(CCOc1ccccc1)NCc1ccccc1`, the Her2 level was 102% (inactive). For `CCOC(=O)c1ccccc1NC(=O)c1cc2sccc2n1C`, the Her2 level was 96% (inactive). For `C=CCn1c(SCC(=O)NC23CC4CC(CC(C4)C2)C3)nc(O)cc1=O`, the Her2 level was 108% (inactive). With `O=C(OCc1ccc2c(c1)OCO2)c1ccc(S(=O)(=O)N2CCCCC2)cc1` the Her2 level was 84% (inactive). In the case of `COC(=O)N1CC(c2ccccc2)CC1=O` (stereo not given), the Her2 level was 81.5% (inactive). With `COc1ccc(C2=Nn3c(nnc3-c3ccccc3)SC2)cc1OC` the Her2 level was 101% (inactive). With `CCOc1ccc(Cl)cc1S(=O)(=O)N1CCCC1` the Her2 level was 94.5% (inactive). In the case of `Cn1c(SCCN2CCCCC2)nnc1-c1ccccc1Br`, the Her2 level was 95.5% (inactive). For `O=C(COc1ccccc1)N1CCN(C(=O)c2cccc(F)c2)CC1`, the Her2 level was 90% (inactive). For `COc1ccc(CN2CC(C(=O)NCCCOC(C)C)CC2=O)cc1` (stereo not given), the Her2 level was 90.5% (inactive). For `COC(=O)CSc1nc(C)c(C(C)=O)cc1C#N`, the Her2 level was 90.5% (inactive). With `Cn1c(=O)c2c(nc(Br)n2CCSc2ncccn2)n(C)c1=O` the Her2 level was 114% (inactive). With `O=C(NCC(c1cccnc1)N1CCOCC1)c1cccs1` (stereo not given) the Her2 level was 75.5% (inactive). For `O=C(CSc1nnnn1-c1ccc(Cl)cc1)NC(=O)Nc1ccc2c(c1)OCCO2`, the Her2 level was 101% (inactive). With `Cc1nc2sc(C(c3ccco3)N3CCN(c4ccccc4F)CC3)c(O)n2n1` (stereo not given) the Her2 level was 85% (inactive). With `CC1CCCCC1NC(=O)CN1CCN(Cc2ccccc2Cl)C1=O` (stereo not given) the Her2 level was 97% (inactive). In the case of `COc1ccc(-n2c(=O)[nH]cc(C(=O)Nc3ccc(NC(C)=O)cc3)c2=O)cc1`, the Her2 level was 106% (inactive). For `CCN(CC)CCN1C(=O)C(=O)/C(=C(/O)c2c(C)[nH]c(C(=O)OC)c2C)C1c1ccco1` (stereo not given), the Her2 level was 105% (inactive). In the case of `Cc1nc(N2CCc3ccccc32)[nH]c(=O)c1CCC(C)C`, the Her2 level was 89% (inactive). In the case of `C=COC(=O)CSc1snc(SCC(=O)OC)c1C#N`, the Her2 level was 92.5% (inactive). For `COc1ccc2[nH]c(=O)c(CN(C(=O)c3ccncc3)C(C)C)cc2c1`, the Her2 level was 108% (inactive). With `Cc1ccc2cc3cc(C(=O)N4CC(C)CC(C)C4)oc3nc2c1` (stereo not given) the Her2 level was 78.5% (inactive). In the case of `O=C(C1CCN(c2nnnn2-c2ccccc2)CC1)N1CCN(c2ccccc2)CC1`, the Her2 level was 87.5% (inactive). In the case of `CCCCSCCCNC(=O)CS(=O)Cc1nc(-c2cccc(C)c2)oc1C` (stereo not given), the Her2 level was 76% (inactive). In the case of `Cc1cc(C)n(-c2nnc(C)n2/N=C/c2ccccc2F)n1`, the Her2 level was 89% (inactive). With `O=C(O)c1cc(-c2ccccc2Cl)n[nH]1` the Her2 level was 93.5% (inactive). With `O=C1c2ccccc2C(=O)N1CC(O)Cn1nnc2ccccc21` (stereo not given) the Her2 level was 108% (inactive). For `COCCN(C(=O)CCC(=O)Nc1ccccn1)C(C(=O)NC1CCCC1)c1ccc(OC)cc1` (stereo not given), the Her2 level was 105% (inactive). With `CCOC(=O)c1ccccc1NC(=O)COC(=O)C1=COCCO1` the Her2 level was 92% (inactive). For `Cc1ccc(-c2cc(C(=O)O)n[nH]2)o1`, the Her2 level was 128% (inactive). With `Cn1c(=O)c2c(nc(SCCCO)n2Cc2ccccc2Cl)n(C)c1=O` the Her2 level was 78.5% (inactive).

Test system: not listed separately
Assay: SK-BR-3 cell growth inhibitors, pilot screen, 24 h, human (AID 572);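 further: compound exposure lasted between 18 and 24 h rather than exactly 24 h; 100% = carrier-treated control wells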
Conditions: SK-BR-3 viability, CellTiter-Glo luminescence, at 10 µM, active compounds read low
For `COC(=O)c1cnn2c(C(F)(F)F)cc(-c3ccco3)nc12`, the viability was 99% (inactive). In the case of `CCOC(=O)c1ccc(NC(=O)CCc2nc(-c3cccc(C)c3)no2)cc1`, the viability was 114% (inactive). In the case of `COc1ccccc1C(=O)N1CCN=C1SCc1cccnc1`, the viability was 102% (inactive). With `c1cncc(-c2nnc3sc(-c4ccco4)nn23)c1` the viability was 118% (inactive). In the case of `CC1CN(c2nc(-c3ccccc3)nc3ccccc23)CC(C)O1` (stereo not given), the viability was 91% (inactive). In the case of `O=C(NC1CCN(Cc2nnnn2CCc2ccccc2)CC1)c1ccccc1F`, the viability was 81.5% (inactive). For `O=S(=O)(c1ccc(OCC(O)CN2CCC(Cc3ccccc3)CC2)cc1)N1CCOCC1` (stereo not given), the viability was 81.5% (inactive). For `COc1ccc(C2N(C(=O)c3ccccc3)CCN2C(=O)c2ccccc2)cc1`, the viability was 114% (inactive). For `CCSC1=NCN(CCCC(=O)O)CN1`, the viability was 118% (inactive). In the case of `O=C(CCOc1ccccc1)NCc1ccccc1`, the viability was 122% (inactive). In the case of `CCOC(=O)c1ccccc1NC(=O)c1cc2sccc2n1C`, the viability was 90% (inactive). With `C=CCn1c(SCC(=O)NC23CC4CC(CC(C4)C2)C3)nc(O)cc1=O` the viability was 138% (inactive). In the case of `O=C(OCc1ccc2c(c1)OCO2)c1ccc(S(=O)(=O)N2CCCCC2)cc1`, the viability was 75.5% (inactive). In the case of `COC(=O)N1CC(c2ccccc2)CC1=O` (stereo not given), the viability was 96.5% (inactive). With `COc1ccc(C2=Nn3c(nnc3-c3ccccc3)SC2)cc1OC` the viability was 124% (inactive). In the case of `CCOc1ccc(Cl)cc1S(=O)(=O)N1CCCC1`, the viability was 100% (inactive). For `Cn1c(SCCN2CCCCC2)nnc1-c1ccccc1Br`, the viability was 94.5% (inactive). In the case of `O=C(COc1ccccc1)N1CCN(C(=O)c2cccc(F)c2)CC1`, the viability was 112% (inactive). With `COc1ccc(CN2CC(C(=O)NCCCOC(C)C)CC2=O)cc1` (stereo not given) the viability was 101% (inactive). In the case of `COC(=O)CSc1nc(C)c(C(C)=O)cc1C#N`, the viability was 92% (inactive). With `Cn1c(=O)c2c(nc(Br)n2CCSc2ncccn2)n(C)c1=O` the viability was 98% (inactive). In the case of `O=C(NCC(c1cccnc1)N1CCOCC1)c1cccs1` (stereo not given), the viability was 101% (inactive). With `O=C(CSc1nnnn1-c1ccc(Cl)cc1)NC(=O)Nc1ccc2c(c1)OCCO2` the viability was 104% (inactive). In the case of `Cc1nc2sc(C(c3ccco3)N3CCN(c4ccccc4F)CC3)c(O)n2n1` (stereo not given), the viability was 97% (inactive). With `CC1CCCCC1NC(=O)CN1CCN(Cc2ccccc2Cl)C1=O` (stereo not given) the viability was 102% (inactive). With `COc1ccc(-n2c(=O)[nH]cc(C(=O)Nc3ccc(NC(C)=O)cc3)c2=O)cc1` the viability was 100% (inactive). In the case of `CCN(CC)CCN1C(=O)C(=O)/C(=C(/O)c2c(C)[nH]c(C(=O)OC)c2C)C1c1ccco1` (stereo not given), the viability was 88% (inactive). With `Cc1nc(N2CCc3ccccc32)[nH]c(=O)c1CCC(C)C` the viability was 87.5% (inactive). For `C=COC(=O)CSc1snc(SCC(=O)OC)c1C#N`, the viability was 85.5% (inactive). With `COc1ccc2[nH]c(=O)c(CN(C(=O)c3ccncc3)C(C)C)cc2c1` the viability was 96% (inactive). For `Cc1ccc2cc3cc(C(=O)N4CC(C)CC(C)C4)oc3nc2c1` (stereo not given), the viability was 108% (inactive). For `O=C(C1CCN(c2nnnn2-c2ccccc2)CC1)N1CCN(c2ccccc2)CC1`, the viability was 106% (inactive). For `CCCCSCCCNC(=O)CS(=O)Cc1nc(-c2cccc(C)c2)oc1C` (stereo not given), the viability was 98.5% (inactive). For `Cc1cc(C)n(-c2nnc(C)n2/N=C/c2ccccc2F)n1`, the viability was 94% (inactive). With `O=C(O)c1cc(-c2ccccc2Cl)n[nH]1` the viability was 92% (inactive). In the case of `O=C1c2ccccc2C(=O)N1CC(O)Cn1nnc2ccccc21` (stereo not given), the viability was 120% (inactive). In the case of `COCCN(C(=O)CCC(=O)Nc1ccccn1)C(C(=O)NC1CCCC1)c1ccc(OC)cc1` (stereo not given), the viability was 106% (inactive). With `CCOC(=O)c1ccccc1NC(=O)COC(=O)C1=COCCO1` the viability was 98.5% (inactive). For `Cc1ccc(-c2cc(C(=O)O)n[nH]2)o1`, the viability was 95.5% (inactive). With `Cn1c(=O)c2c(nc(SCCCO)n2Cc2ccccc2Cl)n(C)c1=O` the viability was 80.5% (inactive).
